Consider five molecules from PubChem BioAssay (EPA / NIEHS).

Several values for one entry are separate records, joined by “and”; a condition that tells them apart may be missing. Identical values can stand only once. Some compounds were tested as several samples or in several runs, with calls that do not always agree. Activity calls are given as the source filed them. Rule for the calls: active = hit-call score of the fitted dose curve at least 0.9, where 1 is the maximum; inactive = score below 0.9.

The nature of assay [1]: APR_HepG2_CellLoss_72hr: Apredica 72-hour HepG2 Assay for Cell Loss (AID 2282915). Conditions: high-content imaging. The method, boiled down: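 HepG2 cells exposed 72 h to compound at 0.39–200 uM (10 concentrations, duplicate) in 0.5% DMSO. Fixed with 3.7% formaldehyde and Hoechst 33342-stained. Imaged at 20x; nuclear count gives cell number, fitted bidirectionally versus DMSO.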

Assay [2] in a line: APR_HepG2_P-H2AX_72hr: Apredica 72-hour HepG2 Assay for H2AX Phosphorylation (AID 2282916).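 Note: phospho-histone H2A.x immunostain intensity per cell marking DNA damage.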 The settings on record: imaging, actives raise or lower the signal. A digest of the protocol: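 HepG2 human liver cells were exposed for 72 hr to compounds at 0.39–200 uM (10 concentrations, duplicate per plate) in 0.5% v/v DMSO. Fixed, permeabilized cells were immunolabeled for phospho-histone H2A.x with Hoechst 33342 and imaged by HCS fluorescence; bidirectional fit versus DMSO.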

Assay [3] is described as follows: APR_HepG2_MitoMembPot_72hr: Apredica 72-hour HepG2 Assay for Mitochondrial Membrane Potential (AID 2282917). Conditions: imaging, actives raise or lower the signal. The method, boiled down:
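HepG2 cells dosed 72 hr with compound at 0.39–200 uM in duplicate, 0.5% v/v DMSO final. Mitochondria stained with 250 nM MitoTracker Red CMXRos for 30 min before formaldehyde fixation, imaged by high-content fluorescence; bidirectional fit versus DMSO.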

Assay [4] is described as follows: APR_HepG2_MitoticArrest_72hr: Apredica 72-hour HepG2 Assay for Mitotic Arrest (AID 2282918). The settings on record: high-content imaging, actives raise or lower the signal. The method, boiled down: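 HepG2 cells treated 72 h at 0.39–200 uM, 0.5% DMSO final; formaldehyde-fixed, stained with Hoechst 33342 and phospho-histone H3 antibody, imaged by high-content fluorescence; bidirectional fit versus DMSO.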

A short description of assay [5]: APR_HepG2_MicrotubuleCSK_72hr: Apredica 72-hour HepG2 Assay for Microtubule CSK Stabilty (AID 2282919). Conditions: HepG2 microtubule cytoskeleton, high-content imaging, actives raise or lower the signal. A digest of the protocol:
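HepG2 cells were exposed 72 hr to compound at 0.39–200 uM in duplicate (0.5% DMSO final), then fixed and permeabilized. Alpha-tubulin immunofluorescence was imaged by high-content microscopy, with bidirectional fitting against DMSO and taxol as positive control.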

Assay [6] can be described thus: APR_HepG2_P-H2AX_24hr: Apredica 24-hour HepG2 Assay for H2AX Phosphorylation (AID 2282920). Conditions: high-content imaging, actives raise or lower the signal. A digest of the protocol:
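HepG2 cells dosed 24 h at 0.39–200 uM (10 points, duplicate, 0.5% DMSO final). Formaldehyde-fixed and permeabilized, then immunostained for phospho-H2A.x with Hoechst. Fluorescence quantified by high-content imaging, fitted bidirectionally versus DMSO.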

The nature of assay [7]: APR_HepG2_StressKinase_72hr: Apredica 72-hour HepG2 Assay for Stress Kinase (AID 2282921). The settings on record: HepG2 stress kinase (phospho-c-Jun) imaging, actives raise or lower the signal. A digest of the protocol:
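Cells were exposed for 72 h to ten concentrations (0.39–200 uM, duplicate) at 0.5% v/v DMSO final, then fixed with 3.7% formaldehyde, permeabilized and immunostained for phospho-c-Jun (Cy3 secondary) with Hoechst nuclear counterstain.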

Assay [8] is described as follows: APR_HepG2_StressKinase_24hr: Apredica 24-hour HepG2 Assay for Stress Kinase (AID 2282922). Conditions: HepG2 stress kinase (phospho-c-Jun) imaging, actives raise or lower the signal. A digest of the protocol:
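HepG2 cells exposed 24 h to 0.39–200 uM compound in duplicate (0.5% v/v DMSO final). Cells fixed in 3.7% formaldehyde, permeabilized and immunostained for phospho-c-Jun; read by high-content fluorescence imaging, fitted bidirectionally against DMSO.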

The nature of assay [9]: APR_HepG2_p53Act_72hr: Apredica 72-hour HepG2 Assay for p53 Activation (AID 2282923).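 Note: average cellular p53 protein immunofluorescence intensity in HepG2 cells.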 The settings on record: high-content imaging, actives raise or lower the signal. The method, boiled down:
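Cells were dosed for 72 hr with compounds at 0.39–200 uM in duplicate (final DMSO 0.5% v/v), then fixed in 3.7% formaldehyde, permeabilized with Triton X-100 and immunostained for p53 (Cy5) with Hoechst 33342 nuclear counterstain.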

Assay [10] is described as follows: APR_HepG2_MitoMass_72hr: Apredica 72-hour HepG2 Assay for Mitochondrial Mass (AID 2282924).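 Note: MitoTracker Red CMXRos stain intensity per cell imaged as mitochondrial mass.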 Conditions: high-content imaging, actives raise or lower the signal. The method, boiled down:
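HepG2 cells dosed 72 hr at 0.39–200 uM (0.5% DMSO), in duplicate. MitoTracker Red CMXRos 250 nM loaded 30 min before formaldehyde fixation; high-content fluorescence imaging, bidirectional fit versus DMSO.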

Assay [11] in a line: APR_HepG2_NuclearSize_72hr: Apredica 72-hour HepG2 Assay for Nuclear Size (AID 2282925). Conditions: high-content imaging, actives raise or lower the signal. A digest of the protocol: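 HepG2 cells dosed 72 h at 0.39–200 uM (10 concentrations, duplicate) in 0.5% v/v DMSO final. Fixed, Hoechst 33342-stained nuclei imaged; nuclear diameter measured by automated image analysis. Bidirectional fit versus DMSO.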

The nature of assay [12]: ATG_CRE_CIS: Attagene CIS-FACTORIAL HepG2 Assay for human cAMP Responsive Element (CRE) binding protein 3 (AID 2282926). The settings on record: HepG2 CRE cis-reporter, Attagene multiplexed mRNA; actives raise or lower the signal. A digest of the protocol: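 HepG2 cells transiently transfected with cis-element-driven multiple reporter transcription units; CRE reporter mRNA measured 24 h after dosing by RT-PCR, 6-FAM labelling, HpaI digestion and capillary electrophoresis. Bidirectional fit versus DMSO baseline.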

Assay [13] has as its target CCAAT/enhancer-binding protein beta (Homo sapiens) (UniProt P17676). As to the kind of experiment: ATG_C_EBP_CIS: Attagene CIS-FACTORIAL HepG2 Assay for human CCAAT/Enhancer Binding Protein (C/EBP) beta (AID 2282927). The settings on record: HepG2 Attagene cis-factorial transcription factor reporter; actives raise or lower the signal. The method, boiled down: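 Transiently transfected HepG2 (MRTU library, endogenous TF-driven promoters); 24 h dosing; total RNA → oligo(dT) RT → PCR → 6-FAM primer extension → HpaI digest → CE; fit bidirectionally vs DMSO.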

Assay [14] can be described thus: ATG_CMV_CIS: Attagene CIS-FACTORIAL HepG2 Assay for human CMV (Internal Marker) (AID 2282928).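 Note: endpoint acts as a background internal control marker rather than a target.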 Conditions: HepG2 CMV promoter reporter, transcription factor profiling; actives raise or lower the signal. The method, boiled down: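 Cell system: HepG2, transiently transfected multiple reporter units under cis promoters. Exposure: 24 h. Detection: RT-PCR, FAM labeling, HpaI digestion, capillary electrophoresis. Analysis: bidirectional, DMSO baseline.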

A short description of assay [15]: ATG_DR4_LXR_CIS: Attagene CIS-FACTORIAL HepG2 Assay for human Liver X Receptor (LXR), DR4 submotif (AID 2282929). Conditions: HepG2 Attagene DR4 cis-reporter, mRNA transcription; actives raise or lower the signal. A digest of the protocol:
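Transiently transfected HepG2 liver cells; cis-regulated reporters; 24 h dosing. RT-PCR plus CE read-out of reporter mRNA. DMSO baseline, bidirectional curve fitting.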

Assay [16] concerns the target Aryl hydrocarbon receptor (Homo sapiens) (UniProt P35869). Nature of the assay: ATG_Ahr_CIS: Attagene CIS-FACTORIAL HepG2 Assay for human Aryl Hydrocarbon Receptor (Ahr) (AID 2282930). The settings on record: HepG2 AhR cis-factorial reporter transcription; actives raise or lower the signal. A digest of the protocol:
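Read-out: reporter mRNA quantified by RT-PCR with fluorescent primer extension and capillary electrophoresis. Human HepG2 liver cells carried transfected cis-promoter reporter units and were exposed to chemical for 24 h; gain or loss fitted relative to DMSO.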

The nature of assay [17]: ATG_AP_1_CIS: Attagene CIS-FACTORIAL HepG2 Assay for human Activator Protein 1 (AP-1) (AID 2282931). Conditions: HepG2 Attagene cis-factorial AP-1 reporter mRNA; actives raise or lower the signal. A digest of the protocol:
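We transfected HepG2 cells transiently with a set of cis-regulated reporter transcription units, dosed them for 24 h, and quantified reporter mRNA via RT-PCR and capillary electrophoresis, scoring gain or loss of signal relative to DMSO.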

Assay [18] is described as follows: ATG_AP_2_CIS: Attagene CIS-FACTORIAL HepG2 Assay for human Activator Protein 2 (AP-2) (AID 2282932). Conditions: HepG2 AP-2 cis-reporter, Attagene transcription factor profiling; actives raise or lower the signal. A digest of the protocol:
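Multiplexed mRNA reporter assay in HepG2: cis-regulated units report endogenous factor activity after 24 h treatment. Fluorescence from capillary electrophoresis of RT-PCR products gives the signal, with DMSO as baseline.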

A short description of assay [19]: ATG_BRE_CIS: Attagene CIS-FACTORIAL HepG2 Assay for human Bone Morphogenetic Protein (BMP) Response Element (BRE) (AID 2282933). Conditions: HepG2 BMP response element reporter, Attagene transcription factor profiling; actives raise or lower the signal. A digest of the protocol:
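A HepG2 multiplex reporter system measured inducible reporter mRNA 24 h post-dosing. Detection: RT-PCR, 6-FAM primer extension, HpaI digestion, capillary electrophoresis. Activity fitted bidirectionally relative to DMSO.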

In assay [20] the target is Retinoic acid receptor alpha (Homo sapiens) (UniProt P10276). As to the kind of experiment: ATG_DR5_RAR_CIS: Attagene CIS-FACTORIAL HepG2 Assay for human Retinoic Acid Receptor Alpha (RARE), DR5 submotif (AID 2282934).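 For AC50: reporter responds to endogenous RAR alpha beta and gamma in HepG2 not RARA alone.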 The settings on record: HepG2 Attagene cis-factorial RARE DR5 reporter, mRNA; actives raise or lower the signal. The method, boiled down:
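Read-out: DR5-driven reporter transcript measured by RT-PCR, 6-FAM primer extension, HpaI digest and capillary electrophoresis. Human HepG2 liver cells carry transiently transfected cis-element reporter constructs; dosing lasts 24 h. Gain or loss of signal fitted against DMSO baseline.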

Chain of CCAAT/enhancer-binding protein beta (Homo sapiens) (P17676 whole entry, looked up): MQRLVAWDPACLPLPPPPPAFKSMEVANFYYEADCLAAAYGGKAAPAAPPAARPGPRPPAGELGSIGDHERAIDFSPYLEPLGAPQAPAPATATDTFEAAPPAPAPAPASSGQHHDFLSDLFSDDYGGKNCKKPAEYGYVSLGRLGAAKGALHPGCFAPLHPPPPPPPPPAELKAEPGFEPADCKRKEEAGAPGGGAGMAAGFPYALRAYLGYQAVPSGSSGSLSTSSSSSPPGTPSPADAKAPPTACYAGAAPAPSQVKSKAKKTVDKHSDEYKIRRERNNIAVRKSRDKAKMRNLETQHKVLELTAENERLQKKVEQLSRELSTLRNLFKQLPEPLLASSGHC
Chain of Aryl hydrocarbon receptor (Homo sapiens) (P35869 whole entry, looked up): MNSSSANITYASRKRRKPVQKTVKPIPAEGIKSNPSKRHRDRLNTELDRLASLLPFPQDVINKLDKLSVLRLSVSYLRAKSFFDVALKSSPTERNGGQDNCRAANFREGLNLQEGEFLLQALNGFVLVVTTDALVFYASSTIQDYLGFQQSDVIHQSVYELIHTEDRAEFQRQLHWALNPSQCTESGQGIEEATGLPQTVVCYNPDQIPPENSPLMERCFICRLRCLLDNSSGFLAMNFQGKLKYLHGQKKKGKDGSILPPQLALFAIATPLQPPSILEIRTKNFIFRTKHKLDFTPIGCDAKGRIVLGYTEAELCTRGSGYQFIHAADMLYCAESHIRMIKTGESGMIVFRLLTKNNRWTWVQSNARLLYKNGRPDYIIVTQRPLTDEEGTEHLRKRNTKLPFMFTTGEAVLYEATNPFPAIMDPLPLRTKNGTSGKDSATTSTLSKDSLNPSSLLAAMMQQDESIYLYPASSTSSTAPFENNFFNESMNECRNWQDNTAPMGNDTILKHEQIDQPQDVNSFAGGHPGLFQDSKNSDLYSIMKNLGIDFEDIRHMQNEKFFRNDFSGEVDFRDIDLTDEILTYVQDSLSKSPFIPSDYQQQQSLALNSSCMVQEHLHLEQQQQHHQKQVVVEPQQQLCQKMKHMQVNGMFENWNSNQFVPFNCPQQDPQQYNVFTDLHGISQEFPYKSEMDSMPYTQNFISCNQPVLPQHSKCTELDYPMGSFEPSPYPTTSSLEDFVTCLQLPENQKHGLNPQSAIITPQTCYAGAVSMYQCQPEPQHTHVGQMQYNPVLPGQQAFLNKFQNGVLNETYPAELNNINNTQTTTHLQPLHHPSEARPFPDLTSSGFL
Chain of Retinoic acid receptor alpha (Homo sapiens) (P10276 whole entry, looked up): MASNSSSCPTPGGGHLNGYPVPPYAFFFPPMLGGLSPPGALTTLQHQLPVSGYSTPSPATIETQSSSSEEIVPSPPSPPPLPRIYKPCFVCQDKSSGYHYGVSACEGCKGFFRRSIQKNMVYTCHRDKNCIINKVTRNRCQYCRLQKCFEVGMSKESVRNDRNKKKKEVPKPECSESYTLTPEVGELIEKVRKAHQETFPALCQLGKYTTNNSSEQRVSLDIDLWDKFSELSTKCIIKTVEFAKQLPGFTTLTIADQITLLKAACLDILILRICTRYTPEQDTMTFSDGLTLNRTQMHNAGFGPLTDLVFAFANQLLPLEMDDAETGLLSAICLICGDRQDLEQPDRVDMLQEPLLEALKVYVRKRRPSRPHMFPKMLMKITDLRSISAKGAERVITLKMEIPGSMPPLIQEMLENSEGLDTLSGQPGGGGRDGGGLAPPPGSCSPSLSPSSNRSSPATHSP

A word on the AC50: it is the concentration at which the activity in the assay is half-maximal. With `O=[N+]([O-])c1c(Cl)c(Cl)c(Cl)c(Cl)c1Cl`, the call in [1], in [2], in assay [3], in assay [4], in assay [5] and in assay [6] was inactive. The molecule was called inactive in [7], in [8], in assay [9], in assay [10], in [11] and in assay [13]. The molecule was called inactive in assay [14], in [15], in assay [16], in assay [17], in assay [18] and in assay [19]. Further, the AC50 in [12] is 32.2 µM (active); in assay [20], 13.2 µM (active).

Consider `CCC(C)Nc1c([N+](=O)[O-])cc(C(C)(C)C)cc1[N+](=O)[O-]` (stereo unspecified), for which the AC50 in assay [1] is 64.9 µM (active); in [5], 57.8 µM (active); in [12], 7.44 µM (active); in assay [14] it was 24.1 µM (active); in [15], 36.4 µM (active); in [17], 43.3 µM (active). The AC50 in assay [20] was 6.5 µM (active). The outcome in assay [2], in assay [3], in assay [4], in assay [6], in assay [7] and in assay [8] was inactive. The molecule was called inactive in [10], in assay [11], in assay [13], in [16], in assay [18] and in assay [19].

On to `CC1(c2ccc(Oc3ccccc3)cc2)OC(=O)N(Nc2ccccc2)C1=O` (stereo unspecified), for which the AC50 is 32.6 µM (active) in assay [1]; 93.2 µM (active) in assay [6]; 121 µM (active) in assay [9]; 1.3 µM (active) in [12]; 1.14 µM (active) in [19]. For the same molecule, the outcome in assay [2], in [3], in [4], in assay [5], in assay [7] and in assay [8] was inactive. The molecule was classed as inactive in [10], in [11], in assay [13], in assay [14], in assay [15] and in assay [16]. Further, the molecule was classed as inactive in assay [17], in [18] and in assay [20].

In the case of `N#CN`, the molecule was classed as inactive in assay [1], in assay [2], in assay [3], in assay [4], in assay [5] and in assay [6]. The result in assay [7], in assay [8], in [10], in assay [11], in [12] and in assay [13] was inactive. For the same molecule, the molecule was called inactive in assay [14], in assay [15], in assay [16], in [18], in assay [19] and in [20].

For `Oc1cc(Cl)ccc1Oc1ccc(Cl)cc1Cl`, the AC50 in assay [1] is 35.3 µM (active) and 26.9 µM (active) and 67 µM (active); in assay [2] it was 24.4 µM (active) and 34.3 µM (active); in assay [3], 35 µM (active); in [4], 27.9 µM (active); in assay [5], 98.6 µM (active) and 71.5 µM (active); in assay [6], 27.9 µM (active) and 45.5 µM (active). Further, the AC50 is 49.2 µM (active) in assay [7]; 14.9 µM (active) and 16.3 µM (active) in assay [9]; 170 µM (active) in assay [10]; 36.8 µM (active) in assay [11]; 8.07 µM (active) [middle of 4 runs] in assay [12]; 20.5 µM (active) in assay [13]. For the same molecule, the AC50 is 8.95 µM (active) [middle of 5 runs] in assay [14]; 17.6 µM (active) [middle of 4 runs] in assay [15]; 5.97 µM (active) in assay [16]; 20.7 µM (active) in assay [18]; 7.15 µM (active) [middle of 6 runs] in [19]. The outcome in [2], in assay [3], in assay [4], in assay [5], in [6] and in [7] was inactive. Besides, the call in assay [8], in assay [9], in assay [10], in assay [11], in assay [12] and in assay [13] was inactive. Moreover, the call in [14], in assay [15], in assay [16], in assay [18] and in assay [19] was inactive.
